# The source made the active and inactive calls. How the source made its calls: active means hit-call score of the fitted dose curve at least 0.9, where 1 is the maximum; inactive means score below 0.9.
# Test: ATG_MRE_CIS: Attagene CIS-FACTORIAL HepG2 Assay for human Metal Responsive Element (MRE) (AID 2282954)
# Conditions: HepG2 MRE cis-reporter transcription, Attagene multiplex; actives raise or lower the signal
# Outline: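 RT-PCR/capillary electrophoresis readout of reporter mRNA, 24 h post-dosing, in HepG2 cells transfected with multiplexed cis-regulated reporter constructs. Gain or loss of signal fitted bidirectionally against DMSO baseline.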
Structure (SMILES),outcome,AC50
NC(N)=NC(N)=NCCc1ccccc1,inactive,–
CN1CCc2cccc3c2[C@H]1Cc1ccc(O)c(O)c1-3,inactive,–
CCC(=O)OC/C=C(\C)CCC=C(C)C,inactive,–
C/C=C(\C)C(=O)OC/C=C(\C)CCC=C(C)C,inactive,–
S=c1[nH][nH]c(=S)s1,inactive,–
O=C1OC2(c3ccc(O)cc3Oc3cc(O)ccc32)c2ccccc21,inactive,–
CC(C)Cc1ccc(C(C)C(=O)O)cc1 (configuration not stated),inactive,–
CCCCOC(=O)C(C)OC(=O)CCC (configuration not stated),inactive,–
O=C(O)c1ccc(C(=O)O)c(C(=O)O)c1,inactive,–
CC(CCO)CC(C)(C)C (configuration not stated),inactive,–
O=S(=O)(O)CCCN1CCOCC1,inactive,–
CCO[Si](CCC#N)(OCC)OCC,inactive,–
O=c1cc(-c2ccc(O)cc2)oc2cc(O)cc(O)c12,–,41.1 µM (active)
CC1=CC(O)CC(C)(C)C1 (configuration not stated),inactive,–
CCC(=O)OCC=Cc1ccccc1,inactive,–
CCCCC1CCCCC(=O)O1 (configuration not stated),inactive,–
CCCCCCCCCO,inactive,–
CC(C)(O)CCc1ccccc1,inactive,–
CN(C)CCC=C1c2ccccc2CCc2ccccc21,–,43.2 µM (active)
O=C(O)CS,inactive,–
CC(C)(CO)CO,inactive,–
CCCCOCCOCCO,inactive,–
Brc1cc(Br)cc(Br)c1,inactive,–
CC(C)Cc1ccccc1,inactive,–
COc1ccc(OC)cc1,inactive,–
Nc1ccc(O)c(N)c1,inactive,–
N=C1N=C(N)c2ccccc21,–,74.5 µM (active)

# Test: ATG_PBREM_CIS: Attagene CIS-FACTORIAL HepG2 Assay for human Phenobarbital-responsive Enhancer Module (PBREM) (AID 2282955)
# Conditions: HepG2 PBREM cis-reporter, Attagene multiplexed transcription; actives raise or lower the signal
# Outline: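 Endogenous transcription factors in human liver HepG2 cells drive a PBREM cis-element reporter, whose transcript level after 24 h treatment is quantified by RT-PCR with capillary electrophoresis; activity fitted in both directions against DMSO.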
row,Structure (SMILES),outcome
1,CN1CCc2cccc3c2[C@H]1Cc1ccc(O)c(O)c1-3,inactive
2,S=c1[nH][nH]c(=S)s1,inactive
3,CC(C)Cc1ccc(C(C)C(=O)O)cc1 (configuration not stated),inactive
4,NC(=O)c1cnccn1,inactive
5,CC1=CC(C)C(C=O)C(C)C1 (configuration not stated) (tested in a mixture with another compound),inactive
6,CC(C)(C)C1CCC(O)CC1 (configuration not stated),inactive
7,O=C(O)c1ccc(C(=O)O)c(C(=O)O)c1,inactive
8,C=C(C)C(=O)OCCC(C)OC(=O)C(=C)C (configuration not stated),inactive
9,CC(=O)N(C)C,inactive
10,O=c1cc(-c2ccc(O)cc2)oc2cc(O)cc(O)c12,inactive
11,CCC(=O)OCC=Cc1ccccc1,inactive
12,CCCCC1CCCCC(=O)O1 (configuration not stated),inactive
13,CCCCCCCCCO,inactive
14,CN(C)CCC=C1c2ccccc2CCc2ccccc21,inactive
15,CCOC(=O)COC(=O)c1ccccc1C(=O)OCC,inactive
16,Brc1cc(Br)cc(Br)c1,inactive
17,COc1ccc(OC)cc1,inactive
18,Nc1ccc(O)c(N)c1,inactive
19,CCCC1CCC(=O)CC1,inactive
20,N=C1N=C(N)c2ccccc21,inactive
